# Measured values taken from PubChem BioAssay AID504834 (National Center for Advancing Translational Sciences (NCATS), 2011).
# Out of some 320,000 compounds screened, about 22,000 (6.9%) were called active. About 27% were inconclusive and are not listed. Calls follow the shape of the dose curve; as a rule, active = well fitted inhibition curve with a large enough effect; inconclusive = small, poorly fitted or top-dose-only effect, or another doubt; inactive = no such curve, though single readings can be large or run the other way. This excerpt belongs to a sample that is enriched for actives.
# Assay: Primary qHTS for delayed death inhibitors of the malarial parasite plastid, 96 hour incubation
# Settings: P. falciparum luciferase reporter growth; series mostly up to 28.7 µM; activity change, negative = inhibition: at the top concentration
# In short: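 Plates of compound plus infected erythrocytes (2% hematocrit, 0.05% parasitemia final) incubate 96 hours, 37 C, 5% CO2. Detection reagent added; reduced luminescence from the parasites' luciferase reporter flags inhibition.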
# % is scaled to controls: 0 for no effect and ±100 for the full control effect; potency is read from the fitted curve at half-maximal effect.
Compound,"activity change, negative = inhibition",Potency
CC(Cc1cccs1)NCc1ccc(Cl)cc1 (stereo not drawn),54.2% (inactive),–
Cc1cc(C)n(-c2nc(C(F)(F)F)nc3ccccc23)n1,14% [at 5.75 µM] (inactive),–
COc1ccc(C(=O)N(Cc2ccccc2)c2ccc(C)cc2)cc1S(=O)(=O)N1CCOCC1,-68.2% (inactive),–
Cc1cc(C(=O)OCC(=O)N2c3ccccc3NC(=O)C2(C)C)c(C)n1-c1ccccc1,0% (inactive),–
CCc1ccc(OCC2c3cc(OC)c(OC)cc3CCN2C(C)=O)cc1 (stereo not drawn),3.03% (inactive),–
O=C(CSC1=Nc2ccccc2C2=NC(c3ccccc3)C(=O)N12)NCC1CCCO1 (stereo not drawn),–,7.38 µM (active)
CC(Cc1cccs1)NC(=O)c1cccc(Cl)c1 (stereo not drawn),43.8% (inactive),–
O=C(CCC1CCCCC1)Nc1cc(C(F)(F)F)ccc1N1CCOCC1,–,13.1 µM (active)
CN(C)c1nccc(NCc2ccccc2)c1C#N,-1% (inactive),–
Nc1nc(-c2ccccc2)cc(-c2ccccc2)n1,6% (inactive),–
Cc1ccccc1NC(=S)N(CCCN1CCOCC1)Cc1cccs1,–,3.7 µM (active)
O=S(=O)(Nc1ccc(-n2cnnn2)cc1)c1ccc(Cl)cc1,-0.496% (inactive),–
Cc1ccc(NC(=O)CSc2nnc(CNC(=O)c3ccccc3F)o2)cc1,4.83% (inactive),–
CSCC[C@H](NC(=O)N1CCn2c1nc1ccccc12)C(=O)NC1CCCCC1,-11.6% (inactive),–
Cc1cccc(NC(=O)c2sc3nc4c(c(-c5ccco5)c3c2N)CCC4)c1,–,1.85 µM (active)
COc1ccc(C2/C(=C(/O)c3ccccc3)C(=O)C(=O)N2c2ncccn2)cc1OC (stereo not drawn),1.16% (inactive),–
O=C(CN1CCCCCC1)Nc1ccc(S(=O)(=O)N2CCCCC2)cc1,4.97% (inactive),–
O=[N+]([O-])c1ccc2nc(-c3ccccn3)[nH]c2c1,-13.9% (inactive),–
O=C(O)Cc1csc(NC(=O)CSc2nnnn2-c2ccc(O)cc2)n1,19.6% (inactive),–
COc1ccc(-c2nnc(SCC(=O)c3ccco3)n2-c2ccccc2)cc1,-2.46% (inactive),–
O=c1cc(N2CCN(Cc3ccccc3)CC2)c(-c2ccccc2)n[nH]1,6.44% (inactive),–
O=C(O)c1ccc(NC(=O)c2ccc(COc3ccc(Cl)cc3)o2)cc1,-3.61% (inactive),–
COc1ccc(SCCN2CCN(CC(C)C)CCC2=O)cc1,39.1% (inactive),–
COc1ccc2[nH]cc(CCN3C(=O)c4ccc(C(=O)O)cc4C3=O)c2c1,33.5% (inactive),–
COc1ccccc1Nc1nc(N)nc(CSC(=S)N2CCOCC2)n1,14.2% (inactive),–

Compound,"activity change, negative = inhibition",Potency
O=S(=O)(O)c1nc2ccccc2n1Cc1ccc(Cl)cc1Cl,6.21% (inactive),–
O=C(NCCc1ccc(Cl)cc1)C1CCCN1C(=O)NCc1ccccc1 (stereo not drawn),34.6% (inactive),–
Cc1nn(-c2ccccc2)c(C)c1NC(=O)CCl,–,3.7 µM (active)
CC(=O)c1cccc(NC(=S)N2CCCC2)c1,37.1% (inactive),–
CCOc1ccc(CN2CCN(Cc3ccc4cc(F)ccc4n3)CC2CCO)cc1 (stereo not drawn),–,13.1 µM (active)
Cn1c(CC2Sc3ccccc3NC2=O)nnc1SCC(=O)c1ccc(Cl)cc1 (stereo not drawn),-8.32% (inactive),–
CCOCCCNC(=O)C(NC(=O)CNC(=O)c1ccccc1)c1ccc(C)cc1 (stereo not drawn),–,9.28 µM (active)
Cc1ccc(CCNC(=O)c2ccc3nc4ccccc4c(=O)n3c2)cc1,29.7% (inactive),–
COc1ccc(N2CCN(C(=O)c3cccs3)CC2)cc1,–,13.1 µM (active)
CCCCN1C(=O)C(=O)N(CC(=O)Nc2cccc(C(C)=O)c2)C1=O,-16.1% (inactive),–
O=C(CCc1nnc2ccc(NCCCN3CCCC3=O)nn12)NCc1ccccc1Cl,-20.1% (inactive),–
COCCN(C(=O)CCC(=O)Nc1nccs1)C(C(=O)NCCC(C)C)c1ccc(F)cc1 (stereo not drawn),20% (inactive),–
Cc1cc(/C=N/Nc2ccc([N+](=O)[O-])cn2)c(C)n1-c1cccc(C(=O)O)c1,20.5% (inactive),–
COc1cccc(CNS(=O)(=O)c2cc3c(cc2C)n(C)c(=O)c(=O)n3C)c1,16.5% (inactive),–
CCc1noc(C)c1C(=O)N1CCCSC1=Nc1ccccc1OC,-9.42% (inactive),–
CCOc1c(Nc2cccc(Cl)c2)c(=O)c1=O,–,11.7 µM (active)
CCc1ccc(S(=O)(=O)Nc2ccc(C)c(NS(C)(=O)=O)c2)cc1,4.07% (inactive),–
Cc1ccc(SCc2cc(=O)[nH]c(N3CCCCC3)n2)cc1,–,5.22 µM (active)
COc1ccc(OC)c(C(=O)NC(CC(N)=O)c2ccc(N3CCC(N4CCCCC4)CC3)c([N+](=O)[O-])c2)c1 (stereo not drawn),51.1% (inactive),–
CC1CCc2c(sc3nc4n(c(=O)c23)CCS4)C1 (stereo not drawn),-29.8% (inactive),–
COc1ccc(CCNC(=O)CCCCCNC(=O)N2CCn3c2nc2ccccc23)cc1OC,–,14.7 µM (active)
O=C(NCc1ccccc1)[C@@H]1CSC2c3ccccc3C(=O)N21 (stereo partly drawn),59.5% (inactive),–
COc1ccccc1-n1c(SCC(=O)O)nc2sc3c(c2c1=O)CCC3,-1.23% (inactive),–
O=C(NCc1ccccn1)C1CCN(S(=O)(=O)c2ccc(Br)cc2)CC1,21.9% (inactive),–
COc1ccc(Cn2c(-c3ccc(Cl)cc3)c[n+]3ccccc23)cc1,–,0.117 µM (active)

Compound,"activity change, negative = inhibition",Potency
CC1CCCCC1NC(=O)c1cc(=O)[nH]c2ccccc12 (stereo not drawn),25.1% (inactive),–
Cc1c(C(=O)N(C)CCc2cnn(C)c2)oc2c(F)cccc12,18.4% (inactive),–
COc1ccc(Nc2nc(-c3ccccc3)cs2)cc1,8.91% (inactive),–
CC(=O)Nc1ccc(S(=O)(=O)N2CCC(C(=O)N[C@@H](Cc3ccccc3)C(=O)O)CC2)cc1,16.2% (inactive),–
CCC(=O)c1ccc(OCC(=O)OCC(=O)NC2CCCCCC2)cc1,19.3% (inactive),–
COc1ccc(S(=O)(=O)N2CCOCC2)c(C)c1C,3.7% (inactive),–
CCn1c(C)cc(=O)cc1-c1ccc(Cl)cc1,-8.16% (inactive),–
CCN(CC)C(=O)C(=O)c1cn(CC(=O)NCc2ccc3c(c2)OCO3)c2ccccc12,30.1% (inactive),–
CCc1ccc(NC(=O)COC(=O)c2cccs2)cc1,-27.9% (inactive),–
NC(=O)NC(CC(=O)NNC(=O)c1ccccn1)c1ccc(Cl)cc1 (stereo not drawn),-1.93% (inactive),–
Cc1ccc2c(c1)N(CC(=O)N1CCC(O)CC1)C(=O)CO2,20.6% (inactive),–
CC(O)c1nc2ccccc2n1Cc1ccc([N+](=O)[O-])cc1 (stereo not drawn),–,1.85 µM (active)
CCN(CC)CCC(c1ccc2c(c1)OCO2)c1c(OC)cc(OC)c2c(-c3ccccc3)cc(=O)oc12 (stereo not drawn),–,5.22 µM (active)
O=C(c1ccc(Br)o1)N1CCN(CCOc2ccccc2)CC1,-12.7% (inactive),–
c1ccc2c(c1)C(=NC1CCCCC1)NC2=NC1CCCCC1,–,2.94 µM (active)
COc1cccc2cc(C(N)=O)/c(=N\NC(=O)c3ccccc3)oc12,-23.7% (inactive),–
CCOC(=O)C1=C(c2ccccc2)NC(=S)NC1c1ccc(Cl)cc1 (stereo not drawn),11.7% (inactive),–
O=C(NCCCN1CCOCC1)c1ccccc1NS(=O)(=O)c1ccc(Br)cc1,-14.4% (inactive),–
COC(=O)c1[nH]c2ccccc2c1NC(=O)CN1CCCc2ccccc21,–,3.29 µM (active)
CCOC(=O)c1cc(Sc2ccccc2N)cc(C(=O)OCC)n1,-16.9% (inactive),–
CN(CC(=O)NCc1ccc(Cl)cc1)S(=O)(=O)c1cccs1,22.6% (inactive),–
COc1cc(C(C)=O)ccc1OC(C)C(=O)Nc1ccc(S(=O)(=O)N2CCCC2)cc1 (stereo not drawn),2.7% (inactive),–
CC(=O)OC(C(=O)NCCc1ccccc1)c1cccnc1 (stereo not drawn),–,inactive
Cc1ccc(NC(=O)C2CCCN(S(=O)(=O)c3c(C)noc3C)C2)c(C)c1 (stereo not drawn),-0.795% (inactive),–
CC(=O)c1ccccc1OCc1ccc(C(=O)c2ccccc2)cc1,-97.2% (inactive),–

Compound,"activity change, negative = inhibition",Potency
Cc1ccccc1C(OCC(O)CN1CCCCC1CCO)c1ccccc1 (stereo not drawn),144% (inactive),–
COc1ccc(-c2oc3ncn(Cc4ccco4)c(=N)c3c2-c2ccc(OC)cc2)cc1,–,6.57 µM (active)
CC(NS(=O)(=O)c1ccc(Cl)cc1)C(=O)Nc1ccc2c(c1)OCCO2 (stereo not drawn),30.4% (inactive),–
COc1ccc(CC(=O)Nc2c3c(nn2-c2cccc(Cl)c2)CS(=O)C3)cc1 (stereo not drawn),–,1.47 µM (active)
Cc1cnc(C)c(N2CCN(C(=O)C3CCC(=O)N(CCc4cccc(F)c4)C3)CC2)n1 (stereo not drawn),–,14.7 µM (active)
O=C(Cn1cc(C(=O)c2cccs2)c2ccccc21)NCc1cccs1,200% (inactive),–
COc1ccccc1/C=N/N1CCN(Cc2ccccc2Cl)CC1,39.7% (inactive),–
COc1ccccc1N1CCN(C(=O)Cn2nnc(-c3cccs3)n2)CC1,3.57% (inactive),–
CCOC(=O)N1CCN(C(=O)COC(=O)c2cccc(S(C)(=O)=O)c2)CC1,13.7% (inactive),–
CCOc1ccc(NC(=S)N2CCC(NC(=O)c3ccccc3)CC2)cc1,14.6% (inactive),–
CC(C)(C)NC(=O)C(=O)NCc1ccncc1,–,3.29 µM (active)
CCOc1ccccc1NC(=O)CCc1nnc2ccc(NCc3ccco3)nn12,–,8.28 µM (active)
Cc1cc(-c2ccc(C)c(S(=O)(=O)NCCCN(Cc3ccccc3)C(C)C)c2)on1,10.5% (inactive),–
CCOC(=O)CSc1nc2ccc(C)cc2n2cnnc12,-4.99% (inactive),–
COCCCNc1nc2ccccc2nc1NS(=O)(=O)c1ccc(F)cc1,-2.54% (inactive),–
CC(C)Oc1ccc(CN2CCC(n3nccc3NC(=O)c3cccnc3)CC2)cc1,-17.2% (inactive),–
C/C(=N\NC(N)=S)c1ccncc1,17.4% (inactive),–
COC(=O)C1(C)CC1(c1ccccc1)c1ccccc1 (stereo not drawn),-11.4% (inactive),–
COc1ccc(-n2c(=S)[nH]c3sc4c(c3c2=O)CCc2ccccc2-4)cc1,-104% (inactive),–
COc1ccc(C(=O)N[C@H](C(=O)NCc2ccccc2)C(C)C)cc1,13.7% (inactive),–
COc1cc(C(=O)OCC(=O)N(CC(C)C)C2CCS(=O)(=O)C2)ccc1OCC(C)C (stereo not drawn),-6.25% (inactive),–
N#Cc1ccc(OCC(=O)NC(=O)NC2CCS(=O)(=O)C2)cc1 (stereo not drawn),2.04% (inactive),–
COc1cccc(NC(=O)CN2CCN(c3nc(-c4cccc(OC)c4)cs3)CC2)c1,-2.14% (inactive),–
